These results are taken from PubChem BioAssay (NCATS).

Structures are written as SMILES. Several values for one entry are separate records, joined by “and”; a condition that tells them apart may be missing. Equal entries are not always repeated. Records with an inconclusive call do not appear. Activity calls are given as the source filed them. Unless noted, the call rests on the fitted dose curve; in most records, active means well fitted curve in either direction with a large enough effect (not every such curve was filed as active); inconclusive means small, poorly fitted or top-dose-only effect, or another doubt; inactive means flat fitted curve, though single readings scatter. Peptide text beside a SMILES is read from it.

Test [1] can be described thus: AP1 Signaling Pathway (AID 357).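 Further: ME-180 reporter cells stimulated with EGF at its EC50 level; on the % scale 0 is the no-effect control and ±100 the full control effect.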 Particulars: ME-180 AP-1-bla reporter, EGF-induced, beta-lactamase ratio, 5 h; series mostly up to 17.2 µM. In short, it runs like this: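 Beta-lactamase reporter under AP-1 response element, ME-180 background. Stimulus: EC50 EGF. Compound exposure 5 h, 37 °C. Detection: CCF4, 2.5 h RT, 460/530 nm. Values: AC50 from titration.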
The nature of test [2]: NFAT Signaling Pathway (AID 444).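 Further: carbachol stimulus at about its EC50 of 1 µM final; on the % scale 0 is the no-effect control and ±100 the full control effect.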 The settings on record: Jurkat NFAT-bla M1, carbachol, beta-lactamase ratio, 5 h. In short, it runs like this:
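Read-out: CCF4 FRET ratio (460 nm/530 nm) after 1 h RT dye loading, used for %activity and AC50 from titration series. Cells: Jurkat NFAT-β-lactamase/M1 line, treated with compound plus 1 uM carbachol for 5 h, 37 °C.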

Test [3] is described as follows: Stat Signaling Pathway (AID 446).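 Further: ME-180 cervical cancer cells given 40 pM IL-6 alongside compound; SIE-controlled beta-lactamase reporter measured as 460/530 nm FRET emission ratio; on the % scale 0 is the no-effect control and ±100 the full control effect.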 Particulars: ME-180 (cervical carcinoma) SIE beta-lactamase reporter, IL-6 stimulated, 5 h; series mostly up to 17.2 µM. The procedure, abridged: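 Overnight-plated ME-180 cells bearing a STAT Inducible Element beta-lactamase reporter; 5 h co-exposure to compound and 40 pM IL-6; values normalized to 300 pM IL-6 and 125 nM JAK inhibitor controls.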
Test [4] in a line: Cell Viability - BJ (AID 421; calls by dose curve;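 further: potency means the concentration at half of the fitted maximal effect; cells exposed to compound for 40 hours at 37 °C before readout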). The settings on record: BJ fibroblast viability, qHTS. In short, it runs like this:
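Quantitative HTS: ATP depletion in BJ cells after 40 hr compound exposure in complete culture medium, detected with CellTiter-Glo; AC50 from standard Hill fits.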
A general note: Quantitative high-throughput screening tests each substance at several concentrations.

Test [5] in a line: Cell Viability - Jurkat (AID 426;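 active means dose-dependent loss of cell ATP signal giving a full or clear fitted curve, ranked by lower potency value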;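 further: potency means the concentration at half of the fitted maximal effect; cells exposed to compound for 40 hours at 37 °C before ATP read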). The settings on record: qHTS. The procedure, abridged: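 Luminescent ATP read-out (CellTiter-Glo, 20 min at room temperature) after 40 hr compound exposure at 37 °C of Jurkat E6-1 cells, 5000/well. Decreased ATP taken as cytotoxicity; AC50 from standard Hill equation.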
A short description of test [6]: Cell Viability - Hek293 (AID 427;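 active means compounds whose dose-response curve shows a full or clear partial loss of cell viability, called from curve shape rather than a numeric limit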;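 further: potency means the concentration at half of the fitted maximal effect; cells exposed to compound for 40 hours at 37 °C before reading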). The settings on record: qHTS. In short, it runs like this:
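AC50 values derive from Hill-modelled concentration-response of ATP-based luminescence, normalized between DMSO-only and 100 uM tamoxifen controls. Cells were exposed in complete culture medium for 40 hr at 37 °C before detection.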

The nature of test [7]: Cell Viability - MRC5 (AID 434; calls by dose curve;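 further: potency means the concentration at half of the fitted maximal effect; cells exposed to compound for 40 hours at 37 °C; potency reflects cytotoxicity seen as loss of intracellular ATP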). Particulars: MRC5 lung fibroblast viability, qHTS. The procedure, abridged: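 AC50 values come from Hill-equation fits of intracellular ATP loss, measured by CellTiter-Glo luminescence. Normal lung fibroblasts (MRC5) had 40 hr compound treatment at 37 C, normalized between DMSO and 100 uM tamoxifen.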
A short description of test [8]: Cell Viability - SK-N-SH (AID 435; calls by dose curve;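 further: potency means the concentration at half of the fitted maximal effect; compound exposure lasted 40 h at 37 °C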). The settings on record: SK-N-SH neuroblastoma cell viability qHTS. In short, it runs like this:
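Human neuroblastoma line, 40 h exposure at 37 °C, ATP quantified via luciferase luminescence; DMSO and 100 uM tamoxifen define 0 and 100% inhibition for AC50 fitting.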

Test [9] concerns the target Cytochrome P450 1A2 (Homo sapiens) (UniProt P05177). Nature of the test: p450-cyp1a2 (AID 410; calls by dose curve; further: potency means the concentration at half of the fitted maximal effect;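 on activity change, negative = inhibition: -100% = full effect of reference inhibitor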). Particulars: recombinant CYP1A2, luciferin-ME demethylation, luminescence; series mostly up to 57 µM. The procedure, abridged: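 20nM CYP1A2, 100uM Luciferin-ME (=Km), 100mM KPO4; cpd 10 min RT; +NADPH regen, 60 min RT; stop/detect 20 min; luminescence. Normalized to furafylline 57 uM = full inhibition.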

For test [10], the target named is Lysosomal acid glucosylceramidase (Homo sapiens) (UniProt P04062). Nature of the test: Glucocerebrosidase-p2 (AID 348; in the data active means potency below about 10 µM; further: potency means the concentration at half of the fitted maximal effect). The settings on record: purified GBA, blue fluorogenic substrate, 40 min. The text has this:
Beta-glucocerebrosidase catalyzes the hydrolysis of beta-glucocerebroside to glucose and ceramide. The inherited deficiency of beta-glucocerebrosidase results in Gaucher disease, which is characterized by a wide variety of symptoms including hepatosplenomegaly, anemia, thrombocytopenia, bony lesions and bone marrow infiltration with characteristic storage cells, known as Gaucher cells. There are also forms of the disorder affecting the central nervous system. Patients with the same genotypes can manifest with diverse clinical presentations and it is believed that improper folding and trafficking of beta-glucocerbrosidase may contribute to the phenotypes observed.
Low molecular weight molecules, acting as chaperones, may potentially restore trafficking of misfolded beta-glucocerebrosidase from the endoplasmic reticulum to the lysosomes, thereby enhancing functional lysosomal beta-glucocerebrosidase activity.
Using normal beta-glucocerebrosidase, an assay was developed to screen for small molecule inhibitors that could potentially act as molecular chaperones on the mutant forms [developed with NIH investigator Dr. Ellen Sidransky#s laboratory]. Two pro-fluorescent substrates were chosen for two screens against a small molecule library. […]
Blue fluorescence substrate assay: […]
Read the plate in Viewlux plate reader (Ex=365(10) and Em=440(10)).

Sequence of Cytochrome P450 1A2 (Homo sapiens) (P05177 whole entry, looked up): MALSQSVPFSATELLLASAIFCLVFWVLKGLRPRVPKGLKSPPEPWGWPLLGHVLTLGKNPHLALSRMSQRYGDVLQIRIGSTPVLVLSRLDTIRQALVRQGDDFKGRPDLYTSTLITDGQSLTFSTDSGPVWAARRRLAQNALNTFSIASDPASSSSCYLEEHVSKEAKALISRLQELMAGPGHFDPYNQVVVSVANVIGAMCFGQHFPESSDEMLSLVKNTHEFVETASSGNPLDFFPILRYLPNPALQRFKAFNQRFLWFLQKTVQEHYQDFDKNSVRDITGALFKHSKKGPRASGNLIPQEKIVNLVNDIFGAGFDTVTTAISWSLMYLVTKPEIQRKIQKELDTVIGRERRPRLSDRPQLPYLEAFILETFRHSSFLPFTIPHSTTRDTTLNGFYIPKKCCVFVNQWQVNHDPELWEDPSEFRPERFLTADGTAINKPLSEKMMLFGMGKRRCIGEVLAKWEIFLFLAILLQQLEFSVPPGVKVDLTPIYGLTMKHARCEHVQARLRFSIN
Sequence of Lysosomal acid glucosylceramidase (Homo sapiens) (P04062 whole entry, looked up): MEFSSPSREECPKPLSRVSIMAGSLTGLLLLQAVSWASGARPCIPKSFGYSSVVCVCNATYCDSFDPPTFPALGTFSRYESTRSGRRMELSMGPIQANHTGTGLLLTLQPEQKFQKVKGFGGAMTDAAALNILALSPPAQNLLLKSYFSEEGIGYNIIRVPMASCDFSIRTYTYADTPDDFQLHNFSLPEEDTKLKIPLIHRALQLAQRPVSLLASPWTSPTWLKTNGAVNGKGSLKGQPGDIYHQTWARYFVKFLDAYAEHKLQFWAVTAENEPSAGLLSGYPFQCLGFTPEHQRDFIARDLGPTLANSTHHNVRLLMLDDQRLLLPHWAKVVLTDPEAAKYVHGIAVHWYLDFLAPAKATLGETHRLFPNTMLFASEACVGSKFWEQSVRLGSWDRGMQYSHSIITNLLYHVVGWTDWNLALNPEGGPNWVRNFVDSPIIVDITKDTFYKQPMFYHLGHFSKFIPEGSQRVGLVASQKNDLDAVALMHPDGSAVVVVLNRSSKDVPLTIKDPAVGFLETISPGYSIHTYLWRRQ

Turning to `Cc1onc(-c2ccccc2)c1C(=O)N[C@@H]1C(=O)N2[C@@H]1SC(C)(C)[C@@H]2C(=O)O`, the result in test [1] and in [3] was inactive. Moreover, the activity change, negative = inhibition in test [2] (at 17.2 µM (top of the series)) is 24.2% (inactive).

Consider `O=S(=O)(O)O`, for which the Potency in test [4], in test [5], in test [6], in [7] and in test [8] was > 92 µM (inactive) in each case.

`CCCCCCCC(=O)O`: the Potency in test [4], in test [5], in test [6], in test [7] and in [8] was > 92 µM (inactive) each time.

For `CCN(CC)Cc1cc(Nc2ccnc3cc(Cl)ccc23)ccc1O`, the result in test [1] and in test [3] was inactive.

Consider `CC(C)(C)C(=O)OCOC(=O)[C@@H]1N2C(=O)[C@@H](N=CN3CCCCCC3)[C@H]2SC1(C)C`, for which the result in [1] and in test [3] was inactive.

Take `O=CCCCC=O`: the Potency is > 92 µM (inactive) in test [4], 6.45 µM (active) in test [5], > 92 µM (inactive) in test [6] and > 92 µM (inactive) in test [7].

`C[C@]12C=CC(=O)C=C1CC[C@@H]1[C@@H]2[C@@H](O)C[C@@]2(C)[C@H]1CC[C@]2(O)C(=O)COC(=O)CCC(=O)O`: the outcome in test [1] and in [3] was inactive. The activity change, negative = inhibition in [2] (at 17.2 µM (top of the series)) is 20.1% (inactive).

In the case of `CC1(C)S[C@@H]2[C@H](NC(=O)Cc3ccccc3)C(=O)N2[C@H]1C(=O)O`, the outcome in test [1] and in test [3] was inactive. Further, the activity change, negative = inhibition in test [2] (at 17.2 µM (top of the series)) is -9.19% (inactive) and 5.43% (inactive).

With `C[C@@H]1C[C@H]2[C@@H]3CCC4=CC(=O)C=C[C@]4(C)[C@@]3(F)[C@@H](O)C[C@]2(C)[C@@]1(O)C(=O)COP(=O)(O)O`, the result in test [1] and in test [3] was inactive.

Consider `CC1=C(/C=C/C(C)=C/C=C/C(C)=C/CO)C(C)(C)CCC1`, for which the Potency in test [4], in test [6] and in test [7] was > 92 µM (inactive) each time.

For the compound `CC(=O)N[C@@H](CC(=O)O)C(=O)N[C@@H](CCC(=O)O)C(=O)O` (Ac-Asp-Glu-OH), the Potency entry in test [9] was “inactive”. Besides, in test [2] (at 17.2 µM (top of the series)), the activity change, negative = inhibition was -12.3% (inactive). Besides, the call in [3] was inactive.

`Cc1c(C)c2c(c(C)c1O)CC[C@@](C)(CCC[C@@H](C)CCC[C@@H](C)CCCC(C)C)O2`: the outcome in test [1] and in test [3] was inactive. Also, the Potency result in [9] was “inactive”. Besides, the activity change, negative = inhibition in test [2] (at 17.2 µM (top of the series)) is -1.66% (inactive).

`CCCC(=O)O[C@]1(C(=O)COC(C)=O)CC[C@H]2[C@@H]3C[C@H](F)C4=CC(=O)C=C[C@]4(C)[C@@]3(F)[C@@H](O)C[C@@]21C`: the outcome in [1] and in test [3] was inactive. Besides, the activity change, negative = inhibition in [2] (at 17.2 µM (top of the series)) was -29.7% (inactive).

For the compound `CC(C)=O`, the Potency in [4], in test [5], in test [6], in test [7] and in test [8] was > 92 µM (inactive) each time.

With `CCOc1ccc2c(c1)C(C)=CC(C)(C)N2`, the result in test [1] and in [3] was inactive. Also, the Potency in test [9] was 5.01 µM (active); in test [4] it was > 92 µM (inactive); in test [5] it was > 92 µM (inactive); in test [6] it was > 92 µM (inactive); in test [7] it was > 92 µM (inactive); in [8], > 92 µM (inactive). Moreover, in [2] (at 17.2 µM (top of the series)), the activity change, negative = inhibition is 4.3% (inactive).

As for `CC[N+](C)(C)Cc1ccccc1Br`, the result in test [1] and in test [3] was inactive. For the same compound, the activity change, negative = inhibition is -8.6% (inactive) in [2] (at 17.2 µM (top of the series)) and -11% (inactive) in test [2] (at 38 µM (top of the series)).

With `CC(O)CO` (stereo not given), the Potency in test [4], in [5], in [6], in [7] and in [8] was > 92 µM (inactive) each time.

As to `COc1ccc(CCNC[C@H](O)c2ccc(O)cc2)cc1OC`, the outcome in [1] and in [3] was inactive. For the same compound, in test [9], the Potency result is “inactive”. For the same compound, the activity change, negative = inhibition in [2] (at 38 µM (top of the series)) was -28.1% (inactive).

For the compound `CN1Cc2c(N)cccc2C(c2ccccc2)C1` (stereo not given), in test [1], the outcome was inactive.

Take `CC(C)(C)NC(=O)[C@@H]1C[C@@H]2CCCC[C@@H]2CN1C[C@@H](O)[C@H](Cc1ccccc1)NC(=O)[C@H](CC(N)=O)NC(=O)c1ccc2ccccc2n1`: in [5], the Potency is 46.4 µM (active).

For the compound `CCCC(=O)Nc1ncnc2c1ncn2[C@@H]1O[C@@H]2COP(=O)(O)O[C@H]2[C@H]1OC(=O)CCC`, the result in [1] and in test [3] was inactive. Moreover, the activity change, negative = inhibition in [2] (at 17.2 µM (top of the series)) is -26.8% (inactive).

In the case of `Cc1ccccc1`, the Potency in test [4], in test [5], in [6], in test [7] and in test [8] was > 92 µM (inactive) throughout.

As to `Nc1c(Br)cc(Br)cc1CNC1CCC(O)CC1` (stereo not given), the outcome in test [1] and in test [3] was inactive. Besides, in [2] (at 17.2 µM (top of the series)), the activity change, negative = inhibition is 0.0265% (inactive).

Take `CC(C)N=c1cc2n(-c3ccc(Cl)cc3)c3ccccc3nc-2cc1Nc1ccc(Cl)cc1`: the Potency result in [9] was “inactive”. The activity change, negative = inhibition in test [2] (at 17.2 µM (top of the series)) was -120% (active). Moreover, the compound was classed as inactive in [3].

Take `CC1=C2[C@@H]([C@H](C)CC[C@H]2/C=C(\C)C(=O)O)[C@H](O)C1`: the Potency in test [4], in test [5], in test [6], in test [7] and in test [8] was > 92 µM (inactive) each time.

Consider `O=C(O)CCC(=O)C(=O)O`, for which the Potency in test [10] is > 11.4 µM (inactive); in [4], > 92 µM (inactive); in test [5], > 92 µM (inactive); in test [6], > 92 µM (inactive); in [7] it was > 92 µM (inactive); in [8] it was > 92 µM (inactive). Besides, the outcome in test [1] and in test [3] was inactive. Further, the activity change, negative = inhibition was -11.7% [at 11.4 µM] (inactive) in test [9] and 15.2% (inactive) in test [2] (at 7.69 µM (top of the series)).
